Experimental data: PubChem BioAssay (NCI)
Compounds without any hit were thinned out: in the full panel of roughly 83,000, 20% have a hit.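 Cell lines were cultured in 96-well plates, exposed to a single compound concentration, and assessed for percent growth 48 hours later.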 Active and inactive are the calls of the source. Rule for the calls: active = growth percent below 10; inactive = the rest.

Columns and labels:
Experiment in all cases: NCI-60 one-dose screen, 48 h (100 = growth as untreated, 0 = no growth, -100 = all killed)
HT29 colon = details: 10 µM unless noted
SNB-75 CNS = details: 10 µM unless noted
SNB-19 CNS = details: 10 µM unless noted
U251 CNS = details: 10 µM unless noted
PC-3 prostate = details: 10 µM unless noted
SK-MEL-5 melanoma = details: 10 µM unless noted
UACC-62 melanoma = details: 10 µM unless noted
LOX IMVI melanoma = details: 10 µM unless noted
SK-MEL-28 melanoma = details: 10 µM
SK-MEL-2 melanoma = details: 10 µM unless noted
SN12C renal = details: 10 µM unless noted
UO-31 renal = details: 10 µM unless noted
TK-10 renal = details: 10 µM unless noted
ACHN renal = details: 10 µM unless noted
CAKI-1 renal = details: 10 µM unless noted
A498 renal = details: 10 µM unless noted
CCRF-CEM leukemia = details: 10 µM unless noted
MOLT-4 leukemia = details: 10 µM unless noted
SR leukemia = details: 10 µM unless noted

SMILES: CCOc1ccc2nc(C)cc(Nc3ccc(Br)cc3)c2c1
- growth (HT29 colon): 77.8% (inactive)
- growth (SNB-75 CNS): 89.7% (inactive)
- growth (SNB-19 CNS): 101% (inactive)
- growth (U251 CNS): 98.1% (inactive)
- growth (PC-3 prostate): 86.7% (inactive)
- growth (SK-MEL-5 melanoma): 97.1% (inactive)
- growth (UACC-62 melanoma): 103% (inactive)
- growth (LOX IMVI melanoma): 106% (inactive)
- growth (SK-MEL-28 melanoma): 108% (inactive)
- growth (SK-MEL-2 melanoma): 109% (inactive)
- growth (SN12C renal): 98.5% (inactive)
- growth (UO-31 renal): 92.1% (inactive)
- growth (TK-10 renal): 119% (inactive)
- growth (ACHN renal): 99.6% (inactive)
- growth (CAKI-1 renal): 97% (inactive)
- growth (A498 renal): 79.1% (inactive)
- growth (CCRF-CEM leukemia): 90.3% (inactive)
- growth (MOLT-4 leukemia): 88.6% (inactive)
- growth (SR leukemia): 86.4% (inactive)

SMILES: O=c1[nH]nnc2c1ncn2C1OC(CO)C(O)C1O (centres undefined)
- growth (HT29 colon): 50.4% (inactive)
- growth (SNB-75 CNS): 44.8% (inactive)
- growth (SNB-19 CNS): 105% (inactive)
- growth (U251 CNS): 97.7% (inactive)
- growth (PC-3 prostate): 50.6% (inactive)
- growth (SK-MEL-5 melanoma): 91.8% (inactive)
- growth (UACC-62 melanoma): 58% (inactive)
- growth (LOX IMVI melanoma): 22.6% (inactive)
- growth (SK-MEL-28 melanoma): 102% (inactive)
- growth (SK-MEL-2 melanoma): 6% (active)
- growth (SN12C renal): 97.7% (inactive)
- growth (UO-31 renal): 36% (inactive)
- growth (TK-10 renal): 39.8% (inactive)
- growth (ACHN renal): 30.2% (inactive)
- growth (CAKI-1 renal): 25.2% (inactive)
- growth (A498 renal): 86.7% (inactive)
- growth (CCRF-CEM leukemia): 27.5% (inactive)
- growth (MOLT-4 leukemia): 26.3% (inactive)
- growth (SR leukemia): 37.7% (inactive)

SMILES: Oc1ccc(-c2nc(-c3ccc4oc5ccc(-c6[nH]c(-c7ccc(O)cc7)nc6-c6ccccc6)cc5c4c3)c(-c3ccccc3)[nH]2)cc1
- growth (HT29 colon): 34.6% (inactive)
- growth (SNB-75 CNS): 39.2% (inactive)
- growth (SNB-19 CNS): 63.5% (inactive)
- growth (U251 CNS): 58.2% (inactive)
- growth (PC-3 prostate): 52.1% (inactive)
- growth (SK-MEL-5 melanoma): 70.8% (inactive)
- growth (UACC-62 melanoma): 49.9% (inactive)
- growth (LOX IMVI melanoma): 67.5% (inactive)
- growth (SK-MEL-28 melanoma): 77.8% (inactive)
- growth (SK-MEL-2 melanoma): 93.7% (inactive)
- growth (SN12C renal): 39.3% (inactive)
- growth (UO-31 renal): 39.2% (inactive)
- growth (TK-10 renal): 80.3% (inactive)
- growth (ACHN renal): 73.5% (inactive)
- growth (CAKI-1 renal): 69.5% (inactive)
- growth (A498 renal): 77.5% (inactive)
- growth (CCRF-CEM leukemia): 43.9% (inactive)
- growth (MOLT-4 leukemia): 57.1% (inactive)
- growth (SR leukemia): 43.1% (inactive)

SMILES: Cn1c(=O)n(C)c2cc(CNCCNc3ccnc4cc(Cl)ccc34)ccc21
- growth (HT29 colon): 6.95% (active)
- growth (SNB-75 CNS): 69.6% (inactive)
- growth (SNB-19 CNS): 89% (inactive)
- growth (U251 CNS): 51.5% (inactive)
- growth (PC-3 prostate): 64.2% (inactive)
- growth (SK-MEL-5 melanoma): 72.3% (inactive)
- growth (UACC-62 melanoma): -46.8% (active)
- growth (LOX IMVI melanoma): 9.85% (active)
- growth (SK-MEL-28 melanoma): -36.1% (active)
- growth (SK-MEL-2 melanoma): 65.7% (inactive)
- growth (SN12C renal): 63.3% (inactive)
- growth (UO-31 renal): 36.9% (inactive)
- growth (TK-10 renal): 62.3% (inactive)
- growth (ACHN renal): 4.21% (active)
- growth (CAKI-1 renal): 66.2% (inactive)
- growth (A498 renal): 72.3% (inactive)
- growth (CCRF-CEM leukemia): 58.5% (inactive)
- growth (MOLT-4 leukemia): 61.1% (inactive)
- growth (SR leukemia): 3.33% (active)

SMILES: CCOc1ccc(Nc2ccnc3cc(Cl)ccc23)cc1
- growth (HT29 colon): 1.61% (active)
- growth (SNB-75 CNS): 1.25% (active)
- growth (SNB-19 CNS): 16% (inactive)
- growth (U251 CNS): 4.87% (active)
- growth (PC-3 prostate): 4.74% (active)
- growth (SK-MEL-5 melanoma): -12.5% (active)
- growth (UACC-62 melanoma): 21.9% (inactive)
- growth (LOX IMVI melanoma): -22.3% (active)
- growth (SK-MEL-28 melanoma): 31.1% (inactive)
- growth (SK-MEL-2 melanoma): -40.5% (active)
- growth (SN12C renal): 7.43% (active)
- growth (UO-31 renal): -12.8% (active)
- growth (TK-10 renal): 7.11% (active)
- growth (ACHN renal): 10.9% (inactive)
- growth (CAKI-1 renal): 2.27% (active)
- growth (A498 renal): -19.5% (active)
- growth (CCRF-CEM leukemia): 3.77% (active)
- growth (MOLT-4 leukemia): 4.04% (active)
- growth (SR leukemia): 0.437% (active)

SMILES: CC1CCCCN1CCCNC(=O)c1ccc2c(c1)sc1nc(-c3ccc(F)cc3)cn12 (centres undefined)
- growth (HT29 colon): 92.8% (inactive)
- growth (SNB-75 CNS): 83.5% (inactive)
- growth (SNB-19 CNS): 104% (inactive)
- growth (U251 CNS): 99.1% (inactive)
- growth (PC-3 prostate): 83.8% (inactive)
- growth (SK-MEL-5 melanoma): 99.3% (inactive)
- growth (UACC-62 melanoma): 100% (inactive)
- growth (LOX IMVI melanoma): 93.1% (inactive)
- growth (SK-MEL-28 melanoma): 104% (inactive)
- growth (SK-MEL-2 melanoma): 103% (inactive)
- growth (SN12C renal): 99.6% (inactive)
- growth (UO-31 renal): 77% (inactive)
- growth (TK-10 renal): 90.4% (inactive)
- growth (ACHN renal): 101% (inactive)
- growth (CAKI-1 renal): 97.4% (inactive)
- growth (A498 renal): 83.7% (inactive)
- growth (CCRF-CEM leukemia): 82.8% (inactive)
- growth (MOLT-4 leukemia): 85.7% (inactive)
- growth (SR leukemia): 78.1% (inactive)

SMILES: N#Cc1c(N)nc2c(c1N)C(c1ccc(F)cc1)c1ccc(N)cc1O2 (centres undefined)
- growth (HT29 colon): 112% (inactive)
- growth (SNB-75 CNS): 86.6% (inactive)
- growth (SNB-19 CNS): 127% (inactive)
- growth (U251 CNS): 102% (inactive)
- growth (PC-3 prostate): 106% (inactive)
- growth (SK-MEL-5 melanoma): 96.1% (inactive)
- growth (UACC-62 melanoma): 111% (inactive)
- growth (LOX IMVI melanoma): 110% (inactive)
- growth (SK-MEL-28 melanoma): 109% (inactive)
- growth (SK-MEL-2 melanoma): 112% (inactive)
- growth (SN12C renal): 104% (inactive)
- growth (UO-31 renal): 105% (inactive)
- growth (TK-10 renal): 116% (inactive)
- growth (ACHN renal): 102% (inactive)
- growth (CAKI-1 renal): 91.3% (inactive)
- growth (A498 renal): 58.4% (inactive)
- growth (CCRF-CEM leukemia): 99.9% (inactive)
- growth (MOLT-4 leukemia): 96.4% (inactive)
- growth (SR leukemia): 93% (inactive)

SMILES: CC(=Nc1ccccc1)C1=C(O)C(Cc2ccc(F)cc2)NC1=O (centres undefined)
- growth (HT29 colon): 2.78% (active)
- growth (SNB-75 CNS): 17.9% (inactive)
- growth (SNB-19 CNS): 42.4% (inactive)
- growth (U251 CNS): 28.2% (inactive)
- growth (PC-3 prostate): 18.3% (inactive)
- growth (SK-MEL-5 melanoma): 25.1% (inactive)
- growth (UACC-62 melanoma): 23.5% (inactive)
- growth (LOX IMVI melanoma): 36.2% (inactive)
- growth (SK-MEL-28 melanoma): 45.3% (inactive)
- growth (SK-MEL-2 melanoma): 17.6% (inactive)
- growth (SN12C renal): 49.1% (inactive)
- growth (UO-31 renal): 44.3% (inactive)
- growth (TK-10 renal): 41.9% (inactive)
- growth (ACHN renal): 50.9% (inactive)
- growth (CAKI-1 renal): 33.6% (inactive)
- growth (A498 renal): 19.3% (inactive)
- growth (CCRF-CEM leukemia): 10.7% (inactive)
- growth (MOLT-4 leukemia): 14.5% (inactive)
- growth (SR leukemia): 6.59% (active)

SMILES: CN(C)CCNc1cc(-c2ccccc2)nc2ccccc12
- growth (HT29 colon): -42.2% (active)
- growth (SNB-75 CNS): -69.3% (active)
- growth (SNB-19 CNS): 54.2% (inactive)
- growth (U251 CNS): -69% (active)
- growth (PC-3 prostate): -38.5% (active)
- growth (SK-MEL-5 melanoma): -74.3% (active)
- growth (UACC-62 melanoma): -75.9% (active)
- growth (LOX IMVI melanoma): -84% (active)
- growth (SK-MEL-28 melanoma): -90.7% (active)
- growth (SK-MEL-2 melanoma): -45.2% (active)
- growth (SN12C renal): -88.5% (active)
- growth (UO-31 renal): -94.2% (active)
- growth (TK-10 renal): -68% (active)
- growth (ACHN renal): -27.5% (active)
- growth (CAKI-1 renal): -36.1% (active)
- growth (A498 renal): 52.4% (inactive)
- growth (CCRF-CEM leukemia): -9.11% (active)
- growth (MOLT-4 leukemia): 0.855% (active)
- growth (SR leukemia): -23.1% (active)

SMILES: Nc1ccc(-c2nc3cc(Oc4ccc(Oc5ccc6[nH]c(-c7ccc(N)cc7)nc6c5)cc4)ccc3[nH]2)cc1
- growth (HT29 colon): 70.2% (inactive)
- growth (SNB-75 CNS): 115% (inactive)
- growth (SNB-19 CNS): 110% (inactive)
- growth (U251 CNS): 96.6% (inactive)
- growth (PC-3 prostate): 115% (inactive)
- growth (SK-MEL-5 melanoma): 87.5% (inactive)
- growth (UACC-62 melanoma): 58.8% (inactive)
- growth (LOX IMVI melanoma): 99.2% (inactive)
- growth (SK-MEL-28 melanoma): 101% (inactive)
- growth (SK-MEL-2 melanoma): 82.1% (inactive)
- growth (SN12C renal): 90.4% (inactive)
- growth (UO-31 renal): 97.7% (inactive)
- growth (TK-10 renal): 112% (inactive)
- growth (ACHN renal): 101% (inactive)
- growth (CAKI-1 renal): 120% (inactive)
- growth (A498 renal): 91.5% (inactive)
- growth (CCRF-CEM leukemia): 100% (inactive)
- growth (MOLT-4 leukemia): 96.8% (inactive)
- growth (SR leukemia): 91.9% (inactive)

SMILES: O=S(=O)(c1ccccc1)n1cc2c(c1-c1ccccc1)CCc1sc(Nc3ccccc3)nc1-2
- growth (HT29 colon): 93% (inactive)
- growth (SNB-75 CNS): 93% (inactive)
- growth (SNB-19 CNS): 95.2% (inactive)
- growth (U251 CNS): 78.5% (inactive)
- growth (PC-3 prostate): 69.8% (inactive)
- growth (SK-MEL-5 melanoma): 88.3% (inactive)
- growth (UACC-62 melanoma): 78.4% (inactive)
- growth (LOX IMVI melanoma): 77.8% (inactive)
- growth (SK-MEL-28 melanoma): 106% (inactive)
- growth (SK-MEL-2 melanoma): 93.4% (inactive)
- growth (SN12C renal): 77.1% (inactive)
- growth (UO-31 renal): 70.4% (inactive)
- growth (TK-10 renal): 100% (inactive)
- growth (ACHN renal): 77.9% (inactive)
- growth (CAKI-1 renal): 75.8% (inactive)
- growth (A498 renal): 89.4% (inactive)
- growth (CCRF-CEM leukemia): 72.6% (inactive)
- growth (MOLT-4 leukemia): 76% (inactive)
- growth (SR leukemia): 79.3% (inactive)
